# Assay outcomes (PubChem BioAssay)
# CHOP inh: CHOP inhibition in unfolded protein response; CHO-K1 CHOP-promoter luciferase, tunicamycin-induced, 15-18 h; inhibition, % at 10 µM; hit rate 3.8% among 220,000; AID 2732;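 active = compounds that reduced the stress-induced luciferase reporter signal by more than about 70% of percent inhibition, limit read from the data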
# WT yeast gro inh: growth inhibition of WT yeast, mitochondrial fusion screen. mitochondrial fusion phenotypic screen, WT strain. hit rate 2.1% among 190,000. inhibition, % at 10 µM. AID 1362; in the data active = inhibition above about 58%; tested in S. cerevisiae
# RAM inhibit: blocks the yeast RAM network | S. cerevisiae dse1pr::URA3 reporter, 5-FOA growth OD615, 2 d; analog-sensitive cbk1-as2 kinase mutant strain | inhibition, % at 50 µM | hit rate 1.8% among 190,000;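 active = inhibition above a set limit, 3 SD over mean compound inhibition, cut at about 8.4% in these data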;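 also: inhibition rescues growth on 5-FOA so higher OD means more RAM inhibition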
# L major viab: reduces viability of Leishmania major promastigotes; inhibition, % at 10 µM; AID 1063; hit rate 9% among 200,000; resazurin fluorescence viability; in the data active = inhibition above about 50%;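 also: promastigotes grown with compound for 44 hours at 28 °C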
# Numbers stand for hits; . = inactive; / = not tested or not shown. Compounds with a hit are over-represented: about 13% of the library has one in this group of screens.
SMILES,CHOP inh,WT yeast gro inh,RAM inhibit,L major viab
COc1cccc(CCc2nnc(CCC(=O)NC(C)Cc3cccs3)o2)c1 (stereo unspecified),.,/,/,/
CSc1ccc(NC(=O)Nc2ccc(C(=O)NCC(=O)O)cc2)cc1,.,/,/,/
COC(=O)C1=C(C)N(c2ccc(Cl)cc2)/C(=C/c2cccs2)C1=O,.,.,.,.
Cc1ccc2nc(-c3ccccc3)c(-c3ccccc3)nc2c1,.,65.1,.,.
OCC(O)C1OC(Nc2ccc(Cl)cc2)C(O)C1O (stereo unspecified),.,/,/,/
COc1ccc(C2C(C#N)=C(N)N(Nc3ccccc3)C3=C2C(=O)CC(C)(C)C3)cc1C (stereo unspecified),.,.,.,86
CCN1C(=O)c2cccc3c(S(=O)(=O)Nc4ccncc4)ccc1c23,.,.,.,.
COc1cc2c(cc1OC)-c1cc(=Nc3c(C)cc(C)cc3C)n(C)c(=O)n1CC2,.,/,/,/
O=C(Cn1cc(C(F)(F)F)ccc1=O)N/N=C/c1cccc(Cl)c1Cl,.,.,.,75
Cc1ccc(-c2noc(C3CCCN(S(=O)(=O)c4ccc5ccccc5c4)C3)n2)o1 (stereo unspecified),.,.,.,.
NC(=O)c1ccccc1OC1CCC1,.,/,/,/
Cc1ccc2nc(-c3ccccc3Cl)cc(C(=O)Nc3cc(C)on3)c2c1,.,.,.,55
O=C(CCN1CCN(C/C=C/c2ccccc2)CC1)Nc1ccccc1,.,.,.,93
C=CCOc1ccc(Br)cc1/C=N/O,.,.,.,.
CCOc1ccc2oc(C(=O)OCC(=O)NC(=O)NC3CCCC3)c(C)c2c1,73,.,.,.
C=CCSC1=C(C#N)C(c2ccccc2Cl)C(C(=O)c2cccs2)C(O)(C(F)(F)F)N1 (stereo unspecified),.,.,.,88
CSc1cccc(CN2CCCC(CO)(Cc3cccc(Cl)c3)C2)c1 (stereo unspecified),95.5,.,.,.
CCNc1nc(N)nc(Oc2ccc(OCCOc3ccc(Cl)cc3Cl)nn2)n1,.,.,.,98
CN(Cc1ccccc1)c1nc(N)c([N+](=O)[O-])c(Nc2cccc(F)c2)n1,.,.,.,.
Cc1cccc(Cc2cnc(NC(=O)c3ccc(C)o3)s2)c1,.,.,8.8,.
CC(C)NC(=O)CSc1nc(N)c(NC(=O)c2ccco2)c(=O)[nH]1,.,.,.,.
CNC(=S)NNC(=O)c1ccccc1F,.,.,.,.
Cc1cccc(NC(=O)c2cccc3c2-c2ccccc2C3=O)n1,.,.,.,.
COc1ccc(Cn2c(=O)[nH]c3cc(C(=O)N4CCN(Cc5ccccc5)CC4)ccc3c2=O)cc1,72,.,.,.
COc1ccc(NC(=O)Cn2nnc(-c3ccccc3N)n2)cc1OC,.,.,.,.
SMILES,CHOP inh,WT yeast gro inh,RAM inhibit,L major viab
CC1=C(C(=O)OCCNC(=O)c2ccccc2O)C(c2ccccc2[N+](=O)[O-])C(C(=O)OCC2CCCO2)=C(C)N1 (stereo unspecified),.,.,.,93
CC(C)=CCC/C(C)=C/C=N/NC(=O)c1ccccc1[N+](=O)[O-],.,.,.,94
CCOC(=O)CNS(=O)(=O)c1cc(-c2nnc(Nc3ccc4c(c3)OCO4)c3ccccc23)ccc1C,.,.,.,55
CC1(CC(=O)N/N=C/c2ccc(OCc3ccc(Cl)cc3Cl)cc2)OCCCO1,.,77,.,.
O=c1[nH]cc(NCCNc2ncc(C(F)(F)F)cc2Cl)c(=O)[nH]1,.,.,.,.
CN(C)c1cccc2c(C=C(C#N)C#N)ccc(N(C)C)c12,.,.,.,.
CCOc1ccccc1OCC(=O)NC1CCCCC1,.,.,.,.
O=C(N/N=C/c1ccc(OC(=O)c2ccccc2)cc1)c1ccc(CN2CCOCC2)cc1,71,.,.,.
COc1cc(OC)cc(C(=O)N[C@H](C(=O)OCC(=O)Nc2ccc(F)c(F)c2)C(C)C)c1,.,.,8.6,.
COc1ccc(C(=O)Sc2ccc(Cl)cc2)cc1OC,.,.,.,54.3
N=c1c(C(=O)NCc2ccco2)cc2c(=O)n3ccccc3nc2n1Cc1ccccc1,.,.,.,.
O=C(Nc1nc(-c2cccs2)cs1)c1ccc(Cl)s1,.,81,.,.
CCCn1c(SCC(=O)NC(C)(C)C)nnc1-c1ccco1,.,.,.,.
Cc1ccc(Nc2c([N+](=O)[O-])cc(C(=O)N3CC(=O)Nc4ccccc43)cc2[N+](=O)[O-])c(C)c1,.,.,.,88
COC(=O)C1CSC(c2ccc(Cl)cc2)N1C(=O)c1ccccc1 (stereo unspecified),.,.,.,.
Fc1ccccc1N1CCN(C(c2cccs2)c2nnnn2CCc2ccccc2)CC1 (stereo unspecified),.,.,.,.
CC(C)(Oc1ccc(Cl)cc1)C(=O)OCC(=O)Nc1ncc(Cl)cc1Cl,75,.,.,.
CCOc1ccc(-c2nc(CSCC(=O)N3CCN(c4cccc(OC)c4)CC3)c(C)o2)cc1,74,.,.,.
CC(NC(=O)Cn1cc2c(n1)CCCCC2)c1ccccc1 (stereo unspecified),.,.,.,.
O=C(NC1CCCCC1)Oc1cccc2ccccc12,.,.,.,.
